High-throughput results as filed in PubChem BioAssay.
USP28 inh = inhibitors of human USP28 deubiquitinase | purified USP28, Ub-rhodamine cleavage fluorescence, 30 min | actives 3% (n = 47,000) | inhibition, % at 25 µM | AID 1645857, 2021 | Ubiquitin carboxyl-terminal hydrolase 28 (Homo sapiens), Q96RU2
USP30 inh = inhibitors of human USP30 deubiquitinase; Ubiquitin carboxyl-terminal hydrolase 30 (Homo sapiens), Q70CQ3; inhibition, % at 25 µM; purified USP30, Ub-rhodamine cleavage fluorescence; AID 1645860, 2021; actives 5.3% (n = 47,000)
USP17 inh = inhibitors of human USP17 deubiquitinase; inhibition, % at 50 µM; actives 6.5% (n = 47,000); purified USP17, Ub-rhodamine cleavage fluorescence, 3 h; AID 1645855, 2021
USP10 block = inhibitors of human USP10 deubiquitinase | purified USP10, Ub-rhodamine fluorescence, 60 min | inhibition, % at 20 µM | actives 1.1% (n = 47,000) | Ubiquitin carboxyl-terminal hydrolase 10 (Homo sapiens), Q14694
USP7 inh = inhibitors of human USP7 deubiquitinase; Ubiquitin carboxyl-terminal hydrolase 7 (Homo sapiens), Q93009; purified USP7, Ub-rhodamine cleavage fluorescence; inhibition, % at 20 µM; actives 0.3% (n = 47,000); AID 1645854, 2021
USP8 inh = inhibitors of human USP8 deubiquitinase; purified USP8, Ub-rhodamine cleavage fluorescence, 30 min; inhibition, % at 20 µM; actives 4.2% (n = 47,000)
A number is an active result. In the library only some 13% were active in any assay of this set; here they are far more common. No stated cut-off is given here; in the data, active means inhibition above about 30%; inactive means the rest.

For Cc1ccc2cc3c(NC(=O)CCC(=O)O)nn(CC(C)C)c3nc2c1 the results were USP28 inh inactive, USP30 inh inactive, USP17 inh inactive, USP10 block inactive, USP7 inh inactive and USP8 inh inactive.
For Cc1cccc(C(=O)Nc2ccc(Sc3ccccc3Cl)cc2)c1 the results were USP28 inh inactive, USP30 inh inactive, USP17 inh inactive, USP10 block inactive, USP7 inh inactive and USP8 inh inactive.
CNc1nc2c(c(=O)n1Cc1ccccc1)CN(C(=O)c1ccc(CN)cc1)CC2 was read as USP28 inh inactive, USP30 inh inactive, USP17 inh 59, USP10 block inactive, USP7 inh inactive and USP8 inh inactive.
CCCCCCCCCCCC(O)CC(=O)N[C@@H](CC(C)C)C(=O)N[C@H](CCC(=O)O)C(=O)N[C@H]1C(=O)N[C@H]([C@@H](C)CC)C(=O)NC(CC(C)C)C(=O)N[C@H](CO)C(=O)N[C@@H](CC(C)C)C(=O)N[C@@H](CC(C)C)C(=O)N[C@H](CO)C(=O)N[C@@H](C(C)C)C(=O)O[C@@H]1C (some centres undefined) was read as USP28 inh 43, USP30 inh inactive, USP17 inh 51, USP10 block 35, USP7 inh 39 and USP8 inh 35.
COc1cc(N2CC[C@H]3[C@H]2CCN3C(=O)c2cnn(C)c2)ncn1 was read as USP28 inh inactive, USP30 inh inactive, USP17 inh inactive, USP10 block inactive, USP7 inh inactive and USP8 inh inactive.
Screening Cc1c(C(=O)Nc2ccccn2)oc2c(Cl)cccc12 returned USP28 inh inactive, USP30 inh 48, USP17 inh 33, USP10 block inactive, USP7 inh inactive and USP8 inh inactive.
For O=C(/C=C/c1ccccc1)Nc1ccc(Oc2ccc(F)cc2)nc1 the results were USP28 inh inactive, USP30 inh inactive, USP17 inh inactive, USP10 block inactive, USP7 inh inactive and USP8 inh inactive.
Screening Fc1cccc(-n2cc(-c3noc(-c4cccnc4)n3)nn2)c1 returned USP28 inh inactive, USP30 inh 61, USP17 inh 54, USP10 block inactive, USP7 inh inactive and USP8 inh 52.
Screening COc1ccc(C(=O)Nc2cc3c4c(c2)CC(=O)N4CCC3)cc1 returned USP28 inh 49, USP30 inh inactive, USP17 inh inactive, USP10 block inactive, USP7 inh inactive and USP8 inh inactive.
For O=C(O)c1ccc(NCc2nc3ccccc3n2CCOc2ccccc2)cc1 the results were USP28 inh inactive, USP30 inh inactive, USP10 block inactive, USP7 inh inactive and USP8 inh inactive.
CC(=O)c1cccc(NC(=O)c2ccc(S(=O)(=O)N(C)Cc3ccccc3)cc2)c1 was read as USP28 inh inactive, USP30 inh inactive, USP17 inh 44, USP10 block inactive, USP7 inh inactive and USP8 inh inactive.
For Cc1nnn(C23CC4CC(CC(CC(=O)NCc5ccc6c(c5)OCO6)(C4)C2)C3)n1 the results were USP28 inh inactive, USP30 inh inactive, USP17 inh inactive, USP10 block inactive, USP7 inh inactive and USP8 inh inactive.
Cn1c(=O)c2c(SCC(=O)NCc3ccc4c(c3)OCO4)nc(-c3ccc([N+](=O)[O-])cc3)nc2n(C)c1=O was read as USP28 inh inactive, USP30 inh 30.7, USP17 inh inactive, USP10 block inactive, USP7 inh inactive and USP8 inh inactive.
Screening COc1cccc(NC(=O)C2CC(=O)Nc3nc(SCc4ccccc4)nn32)c1 (centres undefined) returned USP28 inh inactive, USP30 inh inactive, USP17 inh inactive, USP10 block inactive, USP7 inh inactive and USP8 inh inactive.
Screening COc1cccc(NC(=O)N2CCC3(CC2)C(=O)Nc2ccccc23)c1 returned USP28 inh inactive, USP30 inh inactive, USP17 inh inactive, USP10 block inactive, USP7 inh inactive and USP8 inh inactive.
Cc1ccc(CC(=O)NCC(=O)Nc2nc3ccccc3[nH]2)cc1 was read as USP28 inh inactive, USP30 inh inactive, USP17 inh 44.9, USP10 block inactive, USP7 inh inactive and USP8 inh inactive.
Cc1cc(OCCOCCN2CCN(C)CC2)cc(C)c1Cl was read as USP28 inh 33, USP30 inh inactive, USP17 inh inactive, USP10 block inactive, USP7 inh inactive and USP8 inh inactive.
Screening CCOC(=O)c1ccc(OCC2c3cc(OC)c(OC)cc3CCN2C(=O)C(C)Oc2ccccc2)cc1 (centres undefined) returned USP28 inh inactive, USP30 inh inactive, USP17 inh 32, USP10 block inactive, USP7 inh inactive and USP8 inh 85.
COc1ccc(OC)c(CCNC(=O)CCC2=NS(=O)(=O)c3ccc(C(F)(F)F)cc3N2)c1 was read as USP28 inh inactive, USP30 inh 33, USP17 inh 77, USP10 block inactive, USP7 inh inactive and USP8 inh 58.
Screening CCc1cccc(CC)c1NC(=O)COC(=O)c1cc2cccc(OC)c2oc1=O returned USP28 inh inactive, USP30 inh 39.3, USP17 inh 89.8, USP10 block 32.6, USP7 inh inactive and USP8 inh 61.9.
For Cc1cccc(NC(=O)CCCSc2nc3ccccc3[nH]2)c1 the results were USP28 inh inactive, USP30 inh inactive, USP17 inh inactive, USP10 block inactive, USP7 inh inactive and USP8 inh inactive.
COc1ccccc1N1CCN(C(=O)CC(c2ccccc2)c2ccccc2)CC1 was read as USP28 inh inactive, USP30 inh inactive, USP17 inh inactive, USP10 block inactive, USP7 inh inactive and USP8 inh inactive.
For O=C1CCC[C@]2(CN(Cc3ccccc3)C[C@H]2c2ccccc2F)N1 the results were USP28 inh inactive, USP30 inh inactive, USP17 inh inactive, USP10 block inactive, USP7 inh inactive and USP8 inh inactive.
COc1ccccc1NC(=O)c1cc2c(C)nn(Cc3ccccc3)c2s1 was read as USP28 inh inactive, USP30 inh inactive, USP17 inh 70, USP10 block inactive, USP7 inh inactive and USP8 inh inactive.
`O=C(NCc1ccc2c(c1)OCO2)c1ccsc1` gave USP28 inh inactive, USP30 inh inactive, USP17 inh inactive, USP10 block inactive, USP7 inh inactive and USP8 inh inactive.
For O=C(c1cc2c(s1)-c1ccccc1S(=O)(=O)C2)N1CCN(c2ccccc2F)CC1 the results were USP28 inh inactive, USP30 inh inactive, USP17 inh inactive, USP10 block inactive, USP7 inh inactive and USP8 inh inactive.
CC(C)c1noc(CN2CCC3(CC2)CC3c2nnc(-c3cccc(F)c3)o2)n1 (centres undefined) was read as USP28 inh inactive, USP30 inh inactive, USP17 inh inactive, USP10 block inactive, USP7 inh inactive and USP8 inh inactive.
CCN(CC)C(=O)c1cc2c(=O)n3cccc(C)c3nc2n1Cc1ccccc1 was read as USP28 inh inactive, USP30 inh inactive, USP17 inh inactive, USP10 block inactive and USP8 inh inactive.
